Assay outcomes as filed in PubChem.
Most compounds without a hit are left out; they make up all but 7.3% or so of the library.
VACV mCherry inh: inhibitors of vaccinia virus infection (mCherry reporter signal). Vaccinia virus mCherry reporter infection, fluorescence. Potency, µM (top dose mostly 36.5 µM), inactives show top-dose activity change, negative = inhibition, usual class: inhibitors. 310,000 compounds, 0.63% hits; calls by dose curve; tested in A549 cells; also: potency is read from the fitted curve at half-maximal effect; nearly all actives have a fitted effect of over 35% in size
FMDV inh: blocks foot and mouth disease virus; 410,000 compounds, 1.2% hits; FMDV antiviral cell-based qHTS; AID 1159524; Potency, µM (series often up to 57.9 µM), inactives show top-dose activity change, negative = inhibition, hits mostly inhibitors; calls by dose curve; tested in HEK293T cells; also: read-out not given here; potency is read from the fitted curve at half-maximal effect; nearly all actives have a fitted effect of over 45% in size
HCMV inh: blocks human cytomegalovirus replication | AID 1259415 | activity change, negative = inhibition, % at 57.5 µM | 410,000 compounds, 4.5% hits | HFF cells, HCMV-luciferase reporter, 72 h; stronger effect = lower value; in the data active = activity change below about -60%; inconclusive = no clear call, values can overlap the other calls; inactive = above about -39%
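Luciferase read-out from HCMV-luciferase-infected HFFs (MOI 1 PFU/cell) 72 h post infection at 37C; compounds added after 16 h cell attachment; activity normalized between buffer-only basal and Salinomycin (10uM) inhibitor controls.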
VACV Venus inh: vaccinia inhibition (Venus reporter). Potency, µM (series often up to 36.5 µM), for the others: at the highest dose activity change, negative = inhibition, actives largely listed as inhibitors. 330,000 compounds, 0.46% hits. Vaccinia virus Venus reporter expression, fluorescence; calls by dose curve; tested in A549 cells; also: potency is read from the fitted curve at half-maximal effect; nearly all actives have a fitted effect of over 30% in size
HCV inhibitor: blocks hepatitis C virus. 340,000 compounds, 3.4% hits. AID 651820. Potency, µM (top dose mostly 41.8 µM), for the others: at the top dose activity change, negative = inhibition, most hits filed as inhibitors. Huh7.5.1 HCVcc-Cre infection, luciferase reporter, 44 h; active = well fitted inhibition curve with a large enough effect; inconclusive = small, poorly fitted or top-dose-only effect, or another doubt; inactive = no such curve, though single readings can be large or run the other way; also: potency is read from the fitted curve at half-maximal effect
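Infectious HCV cell culture screen: compound-treated cells (1,000/well, pre-plated 4 h) are infected with HCVcc-Cre at roughly 0.5 moi and grown 44 h. Infection is quantified by luciferase signal after 15 min substrate incubation at room temperature.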
The depositor's hits bear a star; i = inactive; ? = inconclusive; . = no result shown; [ ] = dose if it differs, or a comment. % is scaled to controls: 0 for no effect and ±100 for the full control effect.

SMILES	VACV mCherry inh	FMDV inh	HCMV inh	VACV Venus inh	HCV inhibitor
CCCCN(CCO)c1ncnc2sc(-c3ccccc3)cc12	.	-19%	15	.	18µM*
CCc1ccc(O)c(C(=O)c2cnc3cc(-c4ccc(C)cc4)nn3c2)c1	4%	-3%	2	6%	.
COc1ccc(S(=O)(=O)Nc2ccccc2)cc1	-14%	52%	2	-17%	4%
COc1ccc(N2CCN(c3ncnc4scc(-c5ccc(C)cc5)c34)CC2)cc1	-16%	?	-64*	-6%	?
O=C(CCCn1c(=O)[nH]c2cc(Cl)ccc2c1=O)NCCCN1CCN(c2ccc(F)cc2)CC1	.	?	-62*	.	7.9µM*
Cn1nnnc1Sc1ncnc2scc(-c3ccc([N+](=O)[O-])cc3)c12	.	11µM*	-100*	.	.
COc1cc2c(NC3CCN(C)CC3)nc(N3CCCN(C)CC3)nc2cc1OCCCN1CCCCC1	4µM*	.	.	3.5µM*	.
COc1cccc(N2CC(NC(=O)COc3ccc4ccccc4c3)CC2=O)c1 (stereo unspecified)	-3%[7.34 µM]	-19%	-1	-4%[7.34 µM]	.
c1ccc(-c2csc(NC3=NCCCCC3)n2)cc1	i	1%	-6	0%	1%
COc1ccc(OC)c(CNC(=O)c2cc(S(=O)(=O)N3CCC(C)CC3)cn2C)c1	-15%	?	-3	-16%	.
CC(C)c1ccccc1-n1c(SCc2cc(=O)oc3ccc4ccccc4c23)nnc1-c1cccnc1	-24%	14µM*	-33	-17%	?
O=C(/C=C/c1ccc([N+](=O)[O-])s1)N1CCN(c2ccccc2)CC1	.	-24%	-70*	.	?
COc1ccc(C(=O)C2CCCN(Cc3cccn3-c3cccnc3)C2)cc1OC (stereo unspecified)	-11%	?	?	5%	-18%
CN(C(=O)c1cnc(N2CCOCC2)c2ccccc12)c1ccccc1F	-5%	-24%	4	-15%	.
CCN(Cc1ccncc1)Cc1ccc2c(c1)CN(C(=O)c1cccc(-n3nc(C)cc3C)c1)CCO2	-11%	-1%	.	-2%	.
CCN1/C(=C/C=C/c2sc3ccccc3[n+]2CC)Sc2ccccc21	i	14µM*	.	i	1.6µM*
NS(=O)(=O)c1ccc(NC(=S)Nc2ccc(S(=O)(=O)N3CCCC3)cc2)cc1	-13%	36%	-32	-4%	9%
CC(=O)Nc1ccc(Oc2cc(C#N)c(C#N)cc2N2CCCCCC2)cc1	?	18µM*	?	?	?
COc1ccc2[nH]c3c(c2c1)CCN1C(=O)C(CC(=O)NCc2ccco2)C[C@H](C(=O)N2CCCCC2)[C@@]31C (stereo partly specified)	i	-20%	3	-8%	-17%
CN1CCN(CCCNC(=O)c2ccc(/C=C3\Sc4ccccc4N(Cc4ccccc4F)C3=O)cc2)CC1	.	2%	-63*	.	10µM*
CCc1ccc(-c2cc(C)no2)cc1S(=O)(=O)N1CCC(C)CC1	.	16%	-20	.	-5%
O=C1/C(=C/c2ccccc2)CN(C(=O)CCN2CCOCC2)C/C1=C\c1ccccc1	?	8.9µM*	-33	?	?
O=C(Cc1ccc(NC(=O)C2CCCN(C(=O)CCc3ccccc3)C2)cc1)Nc1cccc(C(=O)N2CCCC2)c1 (stereo unspecified)	?	?	-17	-12%	-22%[8.37 µM]
CCCCOc1ccc(N2C(=O)C(C)CNC2=S)cc1 (stereo unspecified)	-12%	3%	-99*	2%	24%
O=C(OCc1ccccc1)N(CCCCN(CCCNCc1ccccc1)C(=O)OCc1ccccc1)CCCNCc1ccccc1	?	?	-97*	?	10µM*
SMILES	VACV mCherry inh	FMDV inh	HCMV inh	VACV Venus inh	HCV inhibitor
O=S(=O)(NCc1cccnc1)c1cccn1-c1ncc(C(F)(F)F)cc1Cl	-8%	-25%	-61*	-14%	?
Cc1ccc(-c2sc(C(=O)Nc3ccc(Br)cc3)cc2CC(=O)O)cc1	0%	-10%	10	1%	.
Cc1cc(Br)ccc1NC(=O)CSc1c2c(nc3ccccc13)CCC2	-23%	?	-95*	-23%	.
C#CC[N+](C)(C)CC#Cc1ccc(C)cc1	.	-20%	-90*	.	-1%
Oc1ccc(C[C@H]2CN([C@@H](Cc3ccccc3)CN3CCC[C@@H]3CN3C(=S)NC[C@@H]3Cc3ccccc3)C(=S)N2CC2CCCCC2)cc1	6%	-17%	-7	-11%	.
COc1ccc(N/C=C/c2nc(SC)nnc2C)cc1	-13%	-16%	-86*	-2%	-10%
